Screening data: PubChem BioAssay, National Center for Advancing Translational Sciences (NCATS)
RE007 growth inh: less growth of the S. pombe RE007 Vpr strain; S. pombe RE007 Vpr strain, BacTiter-Glo ATP luminescence, 24 h; Potency, µM (series often up to 92.2 µM), actives largely listed as inhibitors; hit rate 0.21% among 360,000; AID 651644; active means well fitted falling curve with a large enough effect; inconclusive means small, poorly fitted or top-dose-only effect; inactive means no such curve, though single readings can be large or run the other way; further: nearly all actives have a fitted effect of over 50% in size
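Fission yeast strain RE007, carrying one chromosomally integrated HIV-1 vpr copy, was seeded at OD 0.01 in PMG+AL medium with 23 nL pinned compound. After 24 h at 30 °C and 99% humidity, viability was read by BacTiter-Glo luminescence.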
LmPK inhibitor: LmPK (Leishmania mexicana) enzyme inhibition; hit rate 0.37% among 290,000; Q27686; Potency, µM (top dose mostly 57.5 µM), most hits filed as inhibitors; purified LmPK, Kinase-Glo ATP luminescence, 1 h
Target sequence (Q27686 whole entry, looked up): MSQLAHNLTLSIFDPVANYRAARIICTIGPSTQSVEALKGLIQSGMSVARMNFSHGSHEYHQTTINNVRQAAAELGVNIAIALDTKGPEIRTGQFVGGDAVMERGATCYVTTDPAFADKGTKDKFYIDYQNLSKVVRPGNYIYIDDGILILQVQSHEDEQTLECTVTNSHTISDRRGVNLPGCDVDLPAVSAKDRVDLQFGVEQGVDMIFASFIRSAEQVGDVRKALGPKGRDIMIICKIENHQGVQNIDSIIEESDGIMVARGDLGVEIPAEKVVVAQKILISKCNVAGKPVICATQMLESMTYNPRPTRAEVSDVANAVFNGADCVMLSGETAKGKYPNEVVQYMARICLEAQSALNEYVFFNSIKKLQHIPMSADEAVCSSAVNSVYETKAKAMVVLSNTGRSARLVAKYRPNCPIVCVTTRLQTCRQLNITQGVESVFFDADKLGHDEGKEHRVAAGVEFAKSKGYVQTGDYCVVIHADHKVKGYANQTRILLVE
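Pyruvate kinase activity monitored as ATP production (luciferase luminescence). Conditions: 0.1 nM enzyme, 0.5 mM PEP, 0.1 mM ADP, 1 h, RT; normalized against uninhibited and no-enzyme wells.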
TbPYK inhibitor: T. brucei pyruvate kinase inhibition; Q57TT1; TbPYK enzyme, Kinase-Glo Plus ATP luminescence, 45 min; Potency, µM (titrated, usually from 76.8 µM), usual class: inhibitors; hit rate 0.12% among 410,000; further: nearly all actives have a fitted effect of over 50% in size
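Luminescence from Kinase-Glo Plus, added after a 45-minute room-temperature reaction, served as the end-point read-out. The enzyme and substrate were preincubated with compound before ADP (130 uM final) initiated turnover. Concentration-effect curves came from normalized qHTS data.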
CHX counter: counter-screen for Shiga toxin inhibitors: cycloheximide protein synthesis inhibition. cell reporter, cycloheximide protein synthesis inhibition counterscreen. max response, %. hit rate 12% among 300,000. AID 2314; in the data active means max response mostly above about 13%, no sharp cut-off; inactive means mostly below about 14%; further: read at 38.3 µM for the half of the compounds with a filed dose
FBPA Giardia inh: blocks Giardia fructose-bisphosphate aldolase activity; A8B2U2; purified Giardia FBPA; Potency, µM (series often up to 59.6 µM), actives largely listed as inhibitors; hit rate 0.71% among 290,000; further: nearly all actives have a fitted effect of over 55% in size
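Giardia FBPA (40 nM reagent) was preincubated 10 min at RT with compound (up to 57.5 uM final), then substrate plus GAPDH/TPI/NAD/arsenate coupling system with diaphorase/resazurin was added; resorufin fluorescence (525/598 nm) was read after 20 min.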
Shiga inhibitor: blocks Shiga toxin action in Vero cells; Vero cells, Shiga toxin protein synthesis inhibition reporter; inhibition, % at 38.7 µM; hit rate 9.2% among 290,000; AID 2315; in the data active means inhibition mostly above about 28%, no sharp cut-off; inactive means mostly below about 43%
Hits are given with their value; [ ] = dose if it differs, or a comment. This is one part of a sample in which hits are shown more often than they occur. Unless noted, the call rests on the fitted dose curve; in most records, active means well fitted curve in the direction sought with a large enough effect; inconclusive means small, poorly fitted or top-dose-only effect, or another doubt; inactive means no such curve, though single readings can be large; an effect the other way counts as inactive or inconclusive.

What do the screens show for `C/C(=N/NC(=O)c1nnn(-c2nonc2N)c1-c1ccccc1)c1ccc2c(c1)OCO2`?
RE007 growth inh: inactive; LmPK inhibitor: inactive; TbPYK inhibitor: inactive; CHX counter: inactive; FBPA Giardia inh: inactive; Shiga inhibitor: inactive

What do the screens show for `O=c1oc2ccccc2n1CSc1nc2ccccc2s1`?
RE007 growth inh: inconclusive; LmPK inhibitor: inactive; TbPYK inhibitor: inactive; CHX counter: 41; FBPA Giardia inh: inactive; Shiga inhibitor: 96

What do the screens show for `CC(NC(=O)c1noc2c1CCCC2)c1ccccc1` (centres undefined)?
RE007 growth inh: 35.5µM; LmPK inhibitor: inactive; TbPYK inhibitor: inactive; CHX counter: inactive; FBPA Giardia inh: inactive; Shiga inhibitor: inactive

How did CCc1ccc(-c2cc(C(=O)N3N=C(C(F)F)CC3(O)C(F)F)c3ccccc3n2)cc1 (centres undefined) do in these assays?
RE007 growth inh: inactive; LmPK inhibitor: inactive; TbPYK inhibitor: inactive; CHX counter: 28; FBPA Giardia inh: inactive; Shiga inhibitor: 89

How did S=C1NC(c2ccccc2)=NCN1c1ccccc1 do in these assays?
RE007 growth inh: inactive; LmPK inhibitor: inactive; TbPYK inhibitor: inactive; CHX counter: 30.0; FBPA Giardia inh: inactive; Shiga inhibitor: inactive

What do the screens show for `COC(=O)[C@@]1(Cc2ccc(OC)cc2)[C@H]2c3cc(C(=O)N(C)C)n(Cc4cc(F)c(F)c(F)c4)c3C[C@H]2CN1C(=O)c1ccccc1`?
FBPA Giardia inh: inactive

How did OC1CCN(C(=S)NCCc2ccccc2)CC1 do in these assays?
RE007 growth inh: inactive; LmPK inhibitor: inactive; TbPYK inhibitor: inactive; CHX counter: inactive; FBPA Giardia inh: inactive; Shiga inhibitor: inactive

How did Cc1ccc(-c2nc3cc(C)c(Br)c(C)n3c2CC(C)(C)C)cc1 do in these assays?
RE007 growth inh: inactive; TbPYK inhibitor: inactive

What do the screens show for `O=[N+]([O-])c1cccc(-c2ccc(C(=S)N3CCN(c4ccccc4)CC3)o2)c1`?
RE007 growth inh: inactive; LmPK inhibitor: inactive; TbPYK inhibitor: inactive; CHX counter: inactive; FBPA Giardia inh: inactive; Shiga inhibitor: inactive

How did COc1cccc(C(=O)NC(=S)Nc2ccc(N3CCCC3)cc2)c1 do in these assays?
RE007 growth inh: inactive; LmPK inhibitor: inactive; TbPYK inhibitor: inactive; CHX counter: inactive; FBPA Giardia inh: inactive; Shiga inhibitor: inactive

How did O=C(c1ncn[nH]1)N1CCN(c2nc(-c3ccccc3)cs2)CC1 do in these assays?
RE007 growth inh: inactive; LmPK inhibitor: inactive; TbPYK inhibitor: inactive; CHX counter: 15.3; FBPA Giardia inh: inactive; Shiga inhibitor: inactive

Results for Clc1ccccc1N/N=C/c1ccc2c(c1)OCO2 ?
RE007 growth inh: inactive; LmPK inhibitor: inconclusive; TbPYK inhibitor: inactive; CHX counter: 76; FBPA Giardia inh: inactive; Shiga inhibitor: 115

What do the screens show for `O=C(COC(=O)C12CC3CC(CC(O)(C3)C1)C2)NCc1ccco1`?
CHX counter: inactive; Shiga inhibitor: inactive

How did CN1CCN(c2ccc(NC(=O)c3ccc4c(c3)OCO4)cc2)CC1 do in these assays?
RE007 growth inh: inactive; LmPK inhibitor: inactive; TbPYK inhibitor: inactive; CHX counter: 41.8; FBPA Giardia inh: inactive; Shiga inhibitor: 71.9

What do the screens show for `CCCN1CCC(=O)N(C(CSc2ccc(Br)cc2)c2ccccc2)CC1` (centres undefined)?
CHX counter: 50; FBPA Giardia inh: inactive; Shiga inhibitor: 77

What do the screens show for `O=C(CSc1nc(-c2ccc(F)cc2)cs1)N1CCOCC1`?
RE007 growth inh: inactive; LmPK inhibitor: inactive; TbPYK inhibitor: inactive; CHX counter: 44.8; FBPA Giardia inh: inactive; Shiga inhibitor: inactive

Results for O=C(NCc1ccc(Cl)cc1)c1noc2c1CCCC2 ?
RE007 growth inh: inconclusive; LmPK inhibitor: inactive; TbPYK inhibitor: inactive; CHX counter: 24.8; FBPA Giardia inh: inactive; Shiga inhibitor: 39.6

Results for O=C(C1CC1)N1N=C(c2ccc(F)cc2)CC1(O)C(F)(F)F (centres undefined) ?
RE007 growth inh: inactive; LmPK inhibitor: inactive; TbPYK inhibitor: inactive; CHX counter: inactive; FBPA Giardia inh: inactive

Results for CC(=O)c1cc(C#N)c(SCc2ccccc2)nc1C ?
RE007 growth inh: inactive; LmPK inhibitor: inactive; TbPYK inhibitor: inactive; CHX counter: 32; FBPA Giardia inh: inactive; Shiga inhibitor: inactive

How did Cc1ccc(S(=O)(=O)NCC2CCC(C(=O)N3CCN(C)CC3)CC2)cc1 (centres undefined) do in these assays?
RE007 growth inh: inactive; LmPK inhibitor: inactive; TbPYK inhibitor: inactive; CHX counter: inactive; Shiga inhibitor: inactive

Results for O=C(O)C/C(=C\c1cccc(NC(=O)c2ccccc2Cl)c1)c1nc2ccccc2s1 ?
RE007 growth inh: inactive; LmPK inhibitor: inactive; TbPYK inhibitor: inactive; CHX counter: 26.5; FBPA Giardia inh: inactive; Shiga inhibitor: 52.4

Results for Cc1csc(NC(=O)Cc2c[nH]c3ccccc23)n1 ?
RE007 growth inh: inactive; LmPK inhibitor: inactive; TbPYK inhibitor: inactive; CHX counter: inactive; FBPA Giardia inh: inactive; Shiga inhibitor: 72.0

Results for COc1cc(C)ccc1OCc1cc(C(=O)N2CCC(c3ccc(F)cc3)C2)no1 (centres undefined) ?
RE007 growth inh: inactive; LmPK inhibitor: inactive; TbPYK inhibitor: inactive; CHX counter: 58; Shiga inhibitor: 113

What do the screens show for `CC(C)NC(=O)C1COc2ccccc2O1` (centres undefined)?
RE007 growth inh: inactive; LmPK inhibitor: inactive; TbPYK inhibitor: inactive; CHX counter: inactive; FBPA Giardia inh: inactive; Shiga inhibitor: inactive

How did CCCN(CCC)C(=O)c1cn(CC)c2ccc(S(=O)(=O)N3CCCCC3)cc2c1=O do in these assays?
RE007 growth inh: inactive; LmPK inhibitor: inactive; TbPYK inhibitor: inactive; CHX counter: inactive; FBPA Giardia inh: inactive; Shiga inhibitor: inactive

How did O=C1CCCc2c1cc(-c1ccccc1)n2-c1ccc(O)cc1 do in these assays?
RE007 growth inh: inactive; LmPK inhibitor: inactive; TbPYK inhibitor: inactive; CHX counter: inactive; FBPA Giardia inh: inactive; Shiga inhibitor: inactive

What do the screens show for `CC(C)(C)c1cc(C(C)(C)C)c2oc(=O)c(-c3nc4ccccc4[nH]3)cc2c1`?
TbPYK inhibitor: inactive

What do the screens show for `Cc1ccc(N2C(=O)/C(=C/c3cccnc3)SC2=S)cc1`?
RE007 growth inh: inactive; LmPK inhibitor: inactive; TbPYK inhibitor: inactive; CHX counter: inactive; FBPA Giardia inh: inactive; Shiga inhibitor: inactive

How did CC1(C)CCC[C@@](C)([C@H]2CC[C@]3(C)[C@@H]2[C@H](O)CC2[C@@]4(C)CC[C@H](O)C(C)(C)[C@@H]4[C@@H](O)C[C@]23C)O1 (some centres undefined) do in these assays?
CHX counter: inactive; FBPA Giardia inh: inactive; Shiga inhibitor: inactive

How did COc1cc(/C=N/NC(=O)C2=NNC(=O)C2C)ccc1O (centres undefined) do in these assays?
RE007 growth inh: inactive; LmPK inhibitor: inactive; TbPYK inhibitor: inactive; CHX counter: 27.4; FBPA Giardia inh: inactive; Shiga inhibitor: inactive

Results for COc1ccc(C2(CNC(=O)c3cccs3)CCOCC2)cc1 ?
RE007 growth inh: inactive; LmPK inhibitor: inactive; TbPYK inhibitor: inactive; CHX counter: inactive; FBPA Giardia inh: inactive; Shiga inhibitor: inactive

What do the screens show for `CCOC(=O)/C(=N/Nc1ccc(C)cc1)S(=O)(=O)c1ccc(Cl)cc1`?
RE007 growth inh: inactive; LmPK inhibitor: inactive; TbPYK inhibitor: inactive; CHX counter: 23; FBPA Giardia inh: inactive; Shiga inhibitor: inactive

What do the screens show for `O=C(Nc1ccc2c(c1)OCO2)c1ccc(Br)o1`?
RE007 growth inh: inactive; LmPK inhibitor: 22µM; TbPYK inhibitor: inactive; CHX counter: 48; FBPA Giardia inh: inactive; Shiga inhibitor: 69

How did CC(C)c1ccc(NC(=O)N2CCc3ccccc3C2)cc1 do in these assays?
RE007 growth inh: inactive; LmPK inhibitor: inactive; TbPYK inhibitor: inactive; CHX counter: 42; FBPA Giardia inh: inactive; Shiga inhibitor: 96

Results for COc1ccc(OC)c(-c2nnc(-c3ccc(C)o3)o2)c1 ?
RE007 growth inh: inactive; LmPK inhibitor: inactive; TbPYK inhibitor: inactive; CHX counter: 36; FBPA Giardia inh: inactive; Shiga inhibitor: inactive
